Experimental data from the supplement of paper PMC6089552.
The whole screen tested about 3,200 compounds, of which about 300 (9.4%) showed activity. For the sample, actives were picked, then their nearest neighbours and some compounds at random.

System: A673/TR/shEF
Assay: cell viability (LOESS-normalised, relative to median of negative controls) (log2 ratio); higher = more viable cells (less compound effect), active = hit call of the paper (over 3 MAD below the median)
Conditions: treatment time: 72 h
In short: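 Viability of A673/TR/shEF Ewing sarcoma cells was determined by CellTiter-Glo luminescence. The cells, at 1,500 per well in 384-well plates, were grown with or without doxycycline from 24 h before compound addition to switch on EWS-FLI1 shRNA knockdown, then exposed for three days to library compounds at two or more concentrations or to DMSO controls. Signals were LOESS-corrected plate by plate, normalised to the negative-control median and log2-transformed.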

[1] = 0.25 µM, library screen: screen1, EWS-FLI1 expression: high (no doxycycline)
[2] = 0.25 µM, library screen: screen1, EWS-FLI1 expression: low (doxycycline-induced shRNA knockdown)
[3] = 2.5 µM, library screen: screen1, EWS-FLI1 expression: high (no doxycycline)
[4] = 2.5 µM, library screen: screen1, EWS-FLI1 expression: low (doxycycline-induced shRNA knockdown)
[5] = 0.25 µM, library screen: screen2, EWS-FLI1 expression: high (no doxycycline)
[6] = 0.25 µM, library screen: screen2, EWS-FLI1 expression: low (doxycycline-induced shRNA knockdown)
[7] = 2.5 µM, library screen: screen2, EWS-FLI1 expression: high (no doxycycline)
[8] = 2.5 µM, library screen: screen2, EWS-FLI1 expression: low (doxycycline-induced shRNA knockdown)
[9] = 0.103 µM, library screen: screen3, EWS-FLI1 expression: high (no doxycycline)
[10] = 0.103 µM, library screen: screen3, EWS-FLI1 expression: low (doxycycline-induced shRNA knockdown)
[11] = 0.308 µM, library screen: screen3, EWS-FLI1 expression: high (no doxycycline)
[12] = 0.308 µM, library screen: screen3, EWS-FLI1 expression: low (doxycycline-induced shRNA knockdown)
[13] = 0.926 µM, library screen: screen3, EWS-FLI1 expression: high (no doxycycline)
[14] = 0.926 µM, library screen: screen3, EWS-FLI1 expression: low (doxycycline-induced shRNA knockdown)
[15] = 2.8 µM, library screen: screen3, EWS-FLI1 expression: high (no doxycycline)
[16] = 2.8 µM, library screen: screen3, EWS-FLI1 expression: low (doxycycline-induced shRNA knockdown)
[17] = 8.3 µM, library screen: screen3, EWS-FLI1 expression: high (no doxycycline)
[18] = 8.3 µM, library screen: screen3, EWS-FLI1 expression: low (doxycycline-induced shRNA knockdown)
[19] = 25 µM, library screen: screen3, EWS-FLI1 expression: high (no doxycycline)
[20] = 25 µM, library screen: screen3, EWS-FLI1 expression: low (doxycycline-induced shRNA knockdown)
[21] = 0.025 µM, library screen: screen1, EWS-FLI1 expression: high (no doxycycline)
[22] = 0.025 µM, library screen: screen1, EWS-FLI1 expression: low (doxycycline-induced shRNA knockdown)
[23] = 25 µM, library screen: screen1, EWS-FLI1 expression: high (no doxycycline)
[24] = 25 µM, library screen: screen1, EWS-FLI1 expression: low (doxycycline-induced shRNA knockdown)

Measured: cell viability (log2)

COc1cc(O)c2c(=O)c(-c3ccc(O)cc3)coc2c1
inactive: [1] -0.0342 | [2] 0.0164 | [3] 0.131 | [4] 0.0327

O=C1CCCCC/C=C\CCCCCCCCO1
inactive: [1] -0.00728 | [2] 0.0186 | [3] 0.143 | [4] 0.0924

CCCCCCCCCCCCCCCCCC(=O)NCC(COP(=O)([O-])OCC[N+](C)(C)C)OC (stereo not drawn)
inactive: [5] 0.255 | [6] 0.0758 | [7] 0.173 | [8] 0.0504

Cc1cc(Nc2cc(CN3CCOCC3)c3nc(C)c(Cc4ccc(Cl)cc4F)n3n2)n[nH]1
active: [15] -0.183 | [17] -0.442 | [18] -0.142 | [19] -1.04 | [20] -0.863
inactive: [9] 0.0112 | [10] 0.0393 | [11] -0.00623 | [12] -0.00356 | [13] -0.0578 | [14] 0.0432 | [16] -0.0123

COc1c2ccoc2c(OC)c2oc(=O)ccc12
inactive: [1] 0.157 | [2] -0.0309 | [3] 0.197 | [4] 0.0899

CC1Cc2ccccc2N1C(=S)Nc1ccc2nccnc2c1 (stereo not drawn)
inactive: [1] 0.139 | [2] 0.113 | [3] 0.133 | [4] 0.0139

CCC(C)(C)C(=O)O[C@H]1C[C@@H](C)C=C2C=C[C@H](C)[C@H](CC[C@@H]3C[C@@H](O)CC(=O)O3)[C@H]21
inactive: [9] 0.14 | [10] 0.05 | [1] 0.0551 | [2] -0.0746 | [11] 0.153 | [12] 0.105 | [13] 0.0408 | [14] 0.0447 | [3] 0.0209 | [4] -0.321 | [15] 0.107 | [16] -0.0366 | [17] -0.0829 | [18] -0.13
active: [19] -1.27 | [20] -1.32

CC[C@H](C)C(=O)O[C@H]1C[C@@H](C)C=C2C=C[C@H](C)[C@H](CC[C@@H]3C[C@@H](O)CC(=O)O3)[C@H]21
inactive: [1] 0.0174 | [2] -0.0358 | [3] 0.109 | [4] 0.0431

CC[C@H](C)C(=O)O[C@H]1CCC=C2C=C[C@H](C)[C@H](CC[C@@H]3C[C@@H](O)CC(=O)O3)[C@H]21
inactive: [1] 0.147 | [2] 0.00215 | [5] 0.167 | [6] 0.108 | [3] 0.0603 | [4] -0.0998 | [7] 0.145 | [8] 0.0674

COCCn1c2c([n+](Cc3cnccn3)c1C)C(=O)c1ccccc1C2=O
active: [9] -3.94 | [10] -2.36 | [11] -3.88 | [12] -4.02 | [13] -3.96 | [14] -4.06 | [15] -4.31 | [16] -4.17 | [17] -4.31 | [18] -4.28 | [19] -4.31 | [20] -4.3

CC(=O)OCC(=O)[C@@]1(O)CC[C@H]2[C@@H]3CC[C@@H]4C[C@H](O)CC[C@]4(C)[C@H]3C(=O)C[C@@]21C
inactive: [1] 0.128 | [2] 0.0697 | [3] 0.109 | [4] -0.0114

COc1ccc(-c2cc(=O)c3ccccc3o2)cc1OC
inactive: [1] -0.0122 | [2] 0.00789 | [3] 0.068 | [4] 0.128

C=C[C@@H](C1=CC(=O)C(OC)=C(OC)C1=O)c1ccccc1
active: [1] -0.165
inactive: [2] 0.026 | [3] -0.00361 | [4] 0.0945

C=CC(C1=CC(=O)C(OC)=CC1=O)c1ccccc1 (stereo not drawn)
inactive: [1] 0.0774 | [2] 0.000535 | [3] 0.158 | [4] 0.101

C=CC(C1=CC(=O)C(OC)=CC1=O)c1ccc(OC)cc1 (stereo not drawn)
inactive: [1] 0.133 | [2] 0.135 | [3] 0.157 | [4] 0.265

COc1ccc(C2C3=C(CC(C)(C)CC3=O)OC3=C2C(=O)CC(C)(C)C3)cc1[N+](=O)[O-]
inactive: [1] 0.06 | [2] 0.0112 | [3] 0.134 | [4] -0.00188

CC1=C(O)C(=O)C(C(C)C)CC1 (stereo not drawn)
inactive: [1] 0.0674 | [2] 0.0473 | [3] 0.0636 | [4] 0.0767

COc1ccc(C2CC(=O)c3c(OC)cc(O)cc3O2)cc1 (stereo not drawn)
inactive: [1] 0.0309 | [2] -0.00204 | [3] -0.0215 | [4] 0.0561

CC1=C2[C@H]3OC(=O)[C@@H](C)[C@@H]3[C@@H](O)C[C@@]2(C)C=CC1=O
inactive: [1] 0.026 | [2] 0.0292 | [3] 0.113 | [4] 0.0749

CC(C)[C@@H](C)C=C[C@@H](C)[C@H]1CC[C@H]2C3=CCC4CC(=O)CC[C@]4(C)[C@H]3CC[C@]12C (stereo partly drawn)
inactive: [1] 0.0656 | [2] 0.0592 | [3] 0.126 | [4] 0.0808

C[C@@H]1C/C=C/C=C/C=C/C=C/[C@H](OC2O[C@H](C)[C@@H](O)[C@H](N)[C@@H]2O)C[C@@H]2O[C@](O)(C[C@@H](O)C[C@H]3O[C@@H]3/C=C/C(=O)O1)C[C@H](O)[C@H]2C(=O)O (stereo partly drawn)
inactive: [9] 0.0488 | [10] 0.0464 | [11] 0.0456 | [12] 0.0497 | [13] 0.0317 | [14] 0.0938 | [15] 0.0554 | [16] 0.0621 | [17] 0.0808 | [18] 0.0825 | [19] 0.128 | [20] 0.0916

CCCCCCCCCCCCCCCC(=O)C1=C(O)[C@@H](CO)OC1=O
inactive: [21] 0.213 | [22] 0.0909 | [1] 0.235 | [2] 0.112 | [4] 0.0271 | [24] -0.135
active: [3] -0.362 | [23] -0.293

CCCCCCCCCCCCCCCC(=O)NCCO
inactive: [5] 0.109 | [6] 0.0709 | [7] 0.0624 | [8] 0.0396

N#C/C(=C\c1cccc(Cl)c1)c1nc2ccccc2[nH]1
inactive: [1] 0.153 | [2] 0.256 | [3] 0.247 | [4] 0.148

Oc1ccc(OCc2ccccc2)cc1
inactive: [9] 0.123 | [10] -0.0268 | [11] 0.0306 | [12] 0.0601 | [13] 0.0336 | [14] -0.0221 | [16] 0.0872 | [17] -0.00746 | [18] 0.0842 | [20] 0.0776
active: [15] -0.186 | [19] -0.212

O=C(OCc1ccccc1)c1ccccc1
inactive: [1] 0.0522 | [2] 0.0983 | [3] 0.0811 | [4] 0.112

CC(COc1ccccc1)NC(C)C(O)c1ccc(O)cc1 (stereo not drawn)
inactive: [1] 0.163 | [2] 0.0434 | [3] 0.178 | [4] 0.141

C=C1CCC2OC2(C)CCC2C1CC2(C)C (stereo not drawn)
inactive: [1] 0.0308 | [2] 0.0474 | [3] 0.104 | [4] 0.0209

COc1ccc2c(c1OC)C(=O)O[C@H]2[C@@H]1c2ccccc2CCN1C
inactive: [1] 0.0344 | [2] 0.0398 | [3] 0.0365 | [4] -0.0658

CCC(C)C(NC)C(=O)O (stereo not drawn)
inactive: [1] 0.07 | [2] 0.0975 | [3] 0.13 | [4] -0.0496

COc1ccc(S(=O)(=O)N(CCO)c2ccccc2CN(C)C/C=C/c2ccc(Cl)cc2)cc1
inactive: [21] 0.202 | [22] -0.0138 | [1] 0.226 | [2] 0.0804 | [4] -0.0574
active: [3] -0.284 | [23] -1.32 | [24] -0.531

COc1cccc(NC(=O)/C=C/c2ccc(Cl)cc2)c1
inactive: [5] 0.303 | [6] 0.124 | [7] 0.272 | [8] 0.108

CC(=O)OCC(OC(C)=O)C(OC(C)=O)C(OC(C)=O)C(OC(C)=O)C(COC(C)=O)OC(C)=O (stereo not drawn)
inactive: [1] 0.1 | [2] 0.086 | [3] 0.176 | [4] -0.0056

CCn1cc(C(=O)O)c(=O)c2ccc(Cc3ccccc3)nc21
inactive: [5] 0.215 | [6] 0.061 | [7] 0.162 | [8] 0.124

COc1cc(CN2CCN(Cc3ccc([N+](=O)[O-])cc3)CC2)c([N+](=O)[O-])cc1OC
inactive: [1] 0.132 | [2] 0.09 | [3] 0.0515 | [4] 0.104

CC1(C)C[C@@H]2C(=O)CC[C@@H]3O[C@]3(C)CC[C@H]21
inactive: [1] 0.14 | [2] 0.0852 | [3] 0.132 | [4] 0.0776

CC1=C2C(=CO[C@H](C)[C@H]2C)C(=O)C(C(=O)O)=C1O
inactive: [1] 0.0243 | [2] 0.0421 | [3] 0.12 | [4] 0.0982

COc1ccc2nc([S@@+]([O-])Cc3ncc(C)c(OC)c3C)[nH]c2c1
inactive: [9] 0.0353 | [10] -0.0468 | [11] 0.00454 | [12] 2e-05 | [13] -0.0308 | [14] -0.0128 | [15] -0.0416 | [16] 0.00305 | [17] 0.0504 | [18] 0.0301 | [19] -0.0361 | [20] -0.0116

Cc1c(OCC(F)(F)F)ccnc1C[S+]([O-])c1nc2ccccc2[nH]1 (stereo not drawn)
inactive: [9] 0.0918 | [10] 0.101 | [1] 0.136 | [2] 0.0633 | [5] 0.166 | [6] 0.0843 | [11] 0.0516 | [12] 0.0264 | [13] 0.0709 | [14] 0.0884 | [3] 0.133 | [4] 0.126 | [7] 0.122 | [8] 0.0984 | [15] 0.0259 | [16] 0.0107 | [17] -0.0254 | [18] 0.0817 | [20] 0.0393
active: [19] -0.241

COc1ccc2nc([S+]([O-])Cc3ncc(C)c(OC)c3C)[nH]c2c1 (stereo not drawn)
inactive: [9] 0.0555 | [10] 0.0372 | [11] -0.0266 | [12] 0.0199 | [13] -0.0106 | [14] 0.0522 | [15] -0.0439 | [16] 0.0389 | [17] -0.0449 | [18] 0.0231 | [19] -0.03 | [20] -0.014
